Shn3 inh set2 – inhibitors of Schnurri-3 3'UTR reporter in osteoblasts; inhibition, % at 12.5 µM; AID 588674; Clone20 osteoblast Shn3 3'UTR firefly luciferase, 24 h; 360,000 compounds, 0.52% hits;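 active = mean inhibition of at least 75% with every replicate also reaching 75%; inconclusive = mean inhibition at least 75% but some replicate below; inactive = mean inhibition below 75%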;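 note: 0% = median of neutral control wells and 100% = pilot-screen positive control compound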
CF NFkB block – blocks PAF-induced NF-kB reporter in cystic fibrosis cells. AID 588850. inhibition, % at 5 µM. 360,000 compounds, 0.86% hits. KKLEB NF-kB-GFP reporter, GFP fluorescence overnight;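 active = at least 50% inhibition at 5 µM, scaled per plate between neutral and stimulator controls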;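 note: PAF is a Pseudomonas aeruginosa culture filtrate used as stimulus; plate controls were PAF-stimulated DMSO wells for no effect and unstimulated DMSO wells for full effect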
Peg3 promoter – Peg3 promoter activity inhibition. HeLa PEG-Prom luciferase reporter, luminescence, overnight. inhibition, % at 20 µM. 360,000 compounds, 1.7% hits;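 active = inhibition of at least 50% at 20 µM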
TRPM1 prom inh – inhibitors of MITF-driven TRPM1 promoter in melanoma cells | inhibition, % at 12.5 µM | SK-MEL-5 TRPM1 promoter luciferase, 24 h | 330,000 compounds, 0.83% hits | AID 488899;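 active = mean inhibition across replicates of 60% or more, whatever share of single replicates reaches that level; inconclusive = some that reach 60%, reason not given; inactive = mean inhibition across replicates below 60%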
HIF-2a inh – inhibitors of HIF-2a; 786-0 RCC cells HIF-2a reporter, luciferase luminescence, overnight; inhibition, % at 18.8 µM; 360,000 compounds, 0.72% hits;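 active = inhibition of the luminescence signal of 40% or more relative to plate controls, in a single-dose primary screen at 18.75 µM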
KKLEB tox – counter-screen for CF NF-kB inhibitors: cytotoxicity. KKLEB CF airway cells viability, ATPlite luminescence, overnight; active compounds read low; cells stimulated with P. aeruginosa culture filtrate. activity change (cytotoxicity), % at 5 µM. 360,000 compounds, 0.36% hits. AID 602141;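 active = corrected activity change at or below -50% at 5 µM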
* = called active by the depositor; ? = inconclusive; nt = not tested or not shown. This is a sample that favours compounds with a hit; in the whole collection about 2.7% have one here.

SMILES	Shn3 inh set2	CF NFkB block	Peg3 promoter	TRPM1 prom inh	HIF-2a inh	KKLEB tox
CCOc1ccc(C(=O)Nc2cccc(-c3nc4cccnc4o3)c2)cc1Cl	1	-8	90*	-10	-17	9
CC(=O)Nc1ccc(NC(=O)C2CC(=O)N(Cc3ccccc3)C2)cc1 (configuration not stated)	15	-1	-2	-7	21	7
Cc1[nH]c2ccccc2c1/C=N/Nc1nc(Nc2ccccc2)nc(N2CCOCC2)n1	22	19	-12	-65	-124	-32
NS(=O)(=O)c1ccc(CCNC(=O)CNC(=O)c2ccc(Oc3ccccc3)cc2)cc1	-3	12	8	8	11	-4
Cc1c(CCC(=O)N2CCC(C(=O)O)CC2)c(=O)oc2cc3oc4c(c3cc12)CCCC4	8	10	-40	45	58*	-12
COC(=O)[C@@H]1CCCN1C(=O)CCc1nnc(CCC2CCCCC2)o1	-49	4	-211	-61	-199	-25
CSC(=NC#N)N1CCN(c2ccc(Cl)cc2)CC1	-10	-6	-46	-3	-92	4
CC(=O)c1cccc(S(=O)(=O)Nc2cc(C(F)(F)F)ccc2N2CCOCC2)c1	11	1	2	1	2	-12
COc1ccc(/C=N/NC(=O)c2ccc(Cl)cc2)cc1Cn1cc(Cl)cn1	69	17	12	-12	-2	-51*
CC(C)c1cc(C(=O)OCC(=O)NC2CCS(=O)(=O)C2)c(O)c(C(C)C)c1 (configuration not stated)	-27	5	7	nt	8	7
COc1ccc(NC(=O)Nc2nc(C(N)CC(C)C)cs2)cc1 (configuration not stated)	4	2	11	nt	15	10
O=C(CCCCCNc1nc(=S)[nH]c2ccccc12)N1CCN(c2ccccn2)CC1	56	-2	56*	-11	7	0
CC1=NN(c2cccc(C(=O)O)c2)C(=O)/C1=C\C=C\c1ccco1	-33	6	-36	-22	-18	2
O=C(Cc1ccc(Cl)cc1)c1c[nH]c(C(=O)NCc2cccnc2)c1	0	31	102*	9	21	-44
COc1cc(OC)c(OC)cc1/C=N/NC(=O)c1ccc2nc[nH]c2c1	-15	6	12	4	20	10
COc1ccc(C(CNC(=O)c2ccc(C)c(S(=O)(=O)N3CCOCC3)c2)N2CCCC2)cc1 (configuration not stated)	4	0	1	-30	2	1
O=C(Cn1ccc(NC(=O)OCc2ccccc2)nc1=O)NCc1ccc2[nH]ccc2c1	-1	1	-3	4	6	1
COc1ccc(-c2noc(CCC(=O)Nc3cccnc3)n2)cc1	3	14	-63	-3	-44	-2
COc1cccc(-n2nnnc2S(C)(=O)=O)c1	97*	94*	103*	78*	87*	-32
COCCNC(=O)C1(C)CCCN(Cc2ccc(-c3ccccc3)o2)C1 (configuration not stated)	13	4	17	nt	9	7
COc1ccc(N(C)S(=O)(=O)c2cccc(C(=O)NC3CCCCC3C)c2)cc1 (configuration not stated)	-6	7	102*	12	17	-13
O=C(N/N=C/c1ccc([N+](=O)[O-])o1)c1ccc(O)cc1	29	22	-28	87*	-58	-4
CN(C(=O)c1cccc(NC(=O)Cc2ccc(NC(=O)C3CCN(C(=O)C4CCCCC4)CC3)cc2)c1)C1CCCC1	-4	-12	10	5	21	7
COc1ccccc1NC(=O)NNC(=O)c1ccncc1	5	-21	1	-6	12	19
CCN(CC)CC(O)Cn1c2ccccc2c2ccccc21 (configuration not stated)	20	6	-23	-15	0	3
O=C(Cc1ccc2c(c1)OCO2)NN=Cc1ccc([N+](=O)[O-])o1	-28	-7	-5	73*	-26	-14
O=C(c1cc2nc(-c3ccccc3)cc(-c3ccccc3)n2n1)N1CCN(C(=O)c2ccco2)CC1	30	8	50*	7	24	-1
CC(C)c1ccc(NC(=O)Nc2nc(C(N)C(C)C)cs2)cc1 (configuration not stated)	14	8	96*	nt	-10	-13
CCCNC(=O)c1ccc(N2CCC3(CC2)CC(c2cccc(Br)c2)=NO3)c(NC(=O)c2ccc(Cl)c([N+](=O)[O-])c2)c1	9	-4	73*	44	12	-1
CCNC(=O)OCCC12CC3CC(CC(C3)C1)C2	-10	14	-19	-16	-6	0

Screening results deposited in PubChem BioAssay by several laboratories.
